This is part of a sample that, as a whole, favours compounds with a hit. Of some 83,000 tested, about 20% had one in any assay.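 Note: values are percent growth. 100 is the growth of untreated cells, values between 100 and 0 indicate rising inhibition; between -100 and 0 indicates cell death.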 A number with no mark means an inactive call. Activity calls are given as the source filed them. How the source made its calls: active means growth percent below 10; inactive means the rest.
Assays:
Test in all cases: NCI-60 one-dose screen, 48 h (100 = growth as untreated, 0 = no growth, -100 = all killed)
Conditions in all cases: 10 µM unless noted
DU-145 prostate = system: DU-145 prostate
K-562 leukemia = system: K-562 leukemia
MALME-3M melanoma = system: MALME-3M melanoma
MDA-MB-231 breast = system: MDA-MB-231 breast
RXF 393 renal = system: RXF 393 renal
SF-268 CNS = system: SF-268 CNS
SF-295 CNS = system: SF-295 CNS
SF-539 CNS = system: SF-539 CNS
UACC-257 melanoma = system: UACC-257 melanoma
M14 melanoma = system: M14 melanoma

Row | Structure (SMILES) | growth (DU-145 prostate) | growth (K-562 leukemia) | growth (MALME-3M melanoma) | growth (MDA-MB-231 breast) | growth (RXF 393 renal) | growth (SF-268 CNS) | growth (SF-295 CNS) | growth (SF-539 CNS) | growth (UACC-257 melanoma) | growth (M14 melanoma)
1 | Cc1ccc(C(SCCNCc2cc(N(C)C)ccn2)(c2ccccc2)c2ccccc2)cc1 | -8% (active) | -42.7% (active) | -94.4% (active) | -56.9% (active) | -47.3% (active) | -2.09% (active) | -96.1% (active) | -99.1% (active) | -65.4% (active) | -84.3% (active)
2 | COc1ccc(/C=C/c2nc3ccccc3n3c(-c4ccc(Cl)cc4)nnc23)cc1 | 98.5% | 72.4% | 104% | 91.7% | 100% | 79.4% | 123% | 90.8% | 102% | 102%
3 | CN1CCN(/C(=N\c2sc(-c3ccccc3)nc2-c2ccccc2)c2ccccc2)CC1 | 92.3% | 17.8% | 77.9% | 77.9% | 76.1% | 91.5% | 87.6% | 76% | 77.4% | 76.8%
4 | Cc1ccc2c(c1)nc(-c1ccccc1)n2CC(=O)N=Nc1c(O)[nH]c2ccc(Br)cc12 | -10.8% (active) | -7.04% (active) | -85.7% (active) | -76.4% (active) | -79.9% (active) | 0.768% (active) | -80.6% (active) | -91.1% (active) | -51.5% (active) | -54.6% (active)
5 | Cc1ccc(C(=O)CSc2nc3ccc(C)cc3c(=O)n2-c2ccc(F)cc2)cc1 | 80.9% | 92.7% | 79.6% | 21.3% | 30.5% | 45.5% | 28% | 40.2% | 85.9% | 79.7%
6 | Cc1cccc(NC(=O)CN2CCN(c3ncnc4c3cnn4-c3ccccc3)CC2)c1 | 96.7% | 67.5% | 99.4% | 87.4% | 90% | 88.4% | 117% | 102% | 102% | 94.4%
7 | COc1ccc(C(SCCNCc2cc(N(C)C)ccn2)(c2ccccc2)c2ccccc2)cc1 | 7.05% (active) | -28.5% (active) | -91.4% (active) | -33.4% (active) | -21.4% (active) | 22.1% | -58.8% (active) | -93% (active) | -20.9% (active) | -46.3% (active)
8 | CC(=O)c1cccc(NC(=O)CCC(=O)NS(=O)(=O)c2ccc(C)cc2)c1 | 122% | 101% | 103% | 107% | 132% | 134% | 104% | 105% | 103% | 102%
9 | OCC1(CCCc2ccccc2)CCCN(c2nccc3ccccc23)C1 (stereo not given) | 68.3% | 18.6% | 24.8% | 52.1% | 61.1% | 61.8% | 17% | 43.1% | 10.6% | 8.76% (active)
10 | COc1ccc(-c2nc3cc(C)ccc3n2CC(=O)N=Nc2c(O)[nH]c3ccc(OC)cc23)cc1 | 8.56% (active) | -28.5% (active) | -94.6% (active) | -76.3% (active) | -82.9% (active) | -8.44% (active) | -72.9% (active) | -99% (active) | -78% (active) | -83.2% (active)
11 | CCCn1cc(-c2nc(Nc3ccc(C(=O)NCCCCNc4cccc5c4C(=O)N(C4CCC(=O)NC4=O)C5=O)cc3)nc3[nH]ccc23)cn1 (stereo not given) | 64.1% | 15.8% | -24.4% (active) | -23.3% (active) | 34.9% | 28.2% | 28.3% | 26.6% | 96.4% | 21.4%
12 | COc1ccc2[nH]c(O)c(N=NC(=O)Cn3c(-c4ccccc4)nc4cc(C)ccc43)c2c1 | 38.2% | 12.3% | -48% (active) | -26.3% (active) | -35.6% (active) | 38.5% | 44.9% | -28.1% (active) | 21.7% | 9.19% (active)
13 | Cc1ccc(C(=O)CSc2nc3ccc(F)cc3c(=O)n2-c2ccc(Cl)cc2)cc1 | 50.4% | 88.8% | 39.6% | 13.7% | -10.6% (active) | 28.9% | 4.69% (active) | 2.03% (active) | 70.4% | 56.5%
14 | COc1ccc2[nH]cc(-c3cc(N)n4nc(-c5cn(C)c6ccccc56)cc4n3)c2c1 | -64.7% (active) | 4.69% (active) | -75.5% (active) | -44.8% (active) | -83.9% (active) | -11.7% (active) | -81% (active) | -82% (active) | -86.2% (active) | -91.1% (active)
15 | CCOC(=O)COc1c(OC)c(OC)cc2oc(-c3cccc(C(=O)Nc4ccc(Cl)cc4)c3)cc(=O)c12 | 64% | 23.2% | 52% | 50.7% | 75.6% | 56.1% | 38.2% | 59.8% | 77.2% | 33.9%
16 | O=[N+]([O-])c1ccc(/C=C/c2nc3ccccc3n3c(=S)[nH]nc23)cc1 | 88% | 70.5% | 101% | 85.9% | 78.7% | 80.1% | 125% | 98.4% | 94.8% | 84.4%
17 | C=C1CCC2C3(C)COC(c4ccccc4F)OC3CCC2(C)C1CC(O)C1=CCOC1=O (stereo not given) | 67.2% | 21.3% | 92.9% | 77.7% | 50.7% | 103% | 77.2% | 16.3% | 75.1% | 26.5%
18 | C=C1CC[C@@H]2[C@]3(C)COC(c4cn[nH]c4-c4ccc(Br)cc4)O[C@@H]3CC[C@@]2(C)[C@@H]1C/C=C1/C(=O)OCC1O (stereo not given in full) | -78.6% (active) | 7.76% (active) | -70.7% (active) | -65.8% (active) | -89.1% (active) | -13.3% (active) | -65.6% (active) | -94.4% (active) | -71.4% (active) | -69.5% (active)
19 | O=C(Nc1cccc(-n2cnc3cc(-c4ccc(O)cc4)ccc32)c1)C1CC1 | 28.5% | 12.2% | 46.3% | 32.3% | 14.1% | 34.9% | 6.04% (active) | -6.53% (active) | 73.3% | 40.5%
20 | O=C1NC(=O)/C(=C/c2ccccc2OCc2cc3ccccc3nc2Cl)S1 | 90.5% | 84.6% | 82.8% | 64.2% | 72.8% | 58.7% | 72% | 70.8% | 89.4% | 120%
21 | CCCSc1nc(NCCc2c[nH]c3ccccc23)c(C#N)c(-c2ccccc2)n1 | 75.3% | 25.2% | 100% | 40.6% | 55.2% | 70.5% | 72.6% | 66.2% | 100% | 83.5%
22 | O=C1NC(=O)c2c1c1c3cc(Br)ccc3[nH]c1c1oc3ccc(F)cc3c21 | -31.5% (active) | 4.29% (active) | -31.1% (active) | -25.3% (active) | -47.7% (active) | -22.6% (active) | -64.3% (active) | -68.5% (active) | 48.4% | 20%
23 | COC(=O)/C=C/c1cccc2c1C(=O)NC(C)(c1cc3cc4ccccc4cc3oc1=O)N2 (stereo not given) | 46.1% | 46.7% | 19.6% | 28.5% | -0.792% (active) | 42.8% | 75.3% | 44.7% | 77.8% | 55.9%
24 | Nc1nnc(-c2c[nH]c3ncc(Br)cc23)c(-c2c[nH]c3ccc(F)cc23)n1 | 44% | 23% | 13.7% | 51.6% | 40.9% | 49% | 35.1% | 34.8% | 44.9% | 23.4%

— PubChem BioAssay (NCI)
